Laboratory results reported in PubChem BioAssay AID1159580 (chemical genetic matrix, 2015).
Several values for one entry are separate records, joined by “and”; a condition that tells them apart may be missing. Identical values can stand only once. Among all 5,500 compounds or so, about 2,000 (36%) were called active. Inconclusive results (about 18%) are left out. Rule as the data show it: active = normalized growth mostly below about 0.91 (no sharp cut-off); inconclusive = no clear call, values can overlap the other calls; inactive = mostly above about 0.92. The list shows a part of the results.

Assay: chemical genetic growth profiling, strain panel (AID 1159580);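 also: tested at 20 µM; growth read once vehicle control cultures reached saturation at 30 °C; 1 = growth at the plate median or of vehicle wells; lower values mean less growth of the strain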
Settings: S. cerevisiae deletion strains, growth OD

Measured: normalized growth

N[C@@H](CCC(=O)N[C@@H](CS)C(=O)NCC(=O)O)C(=O)O
inactive: locus YAL021C, strain ccr4, hits give low values 1 | locus YAL026C, strain drs2, hits give low values 1.04 | locus YAL030W, strain snc1, hits give low values 0.986 | locus YBL061C, strain skt5, hits give low values 1.01 | locus YBR009C, strain hhf1, hits give low values 0.988 | locus YBR021W, strain FUR4, hits give low values 1.05 | locus YBR023C, strain chs3, hits give low values 1.01 | locus YBR171W, strain sec66, hits give low values 0.981 | locus YBR229C, strain ROT2, hits give low values 1.01 | locus YBR231C, strain swc5, hits give low values 0.972 | locus YBR279W, strain paf1, hits give low values 1 | locus YCL011C, strain gbp2, hits give low values 1.01 | locus YCL016C, strain dcc1, hits give low values 1.02 | locus YCL029C, strain bik1, hits give low values 0.998 | locus YCL061C, strain MRC1, hits give low values 0.99 | locus YCL069W, strain vba3, hits give low values 1.01 | locus YCR088W, strain abp1, hits give low values 0.998 | locus YDL005C, strain med2, hits give low values 0.985 | locus YDL035C, strain GPR1, hits give low values 1.01 | locus YDL040C, strain nat1, hits give low values 0.989 | locus YDL074C, strain BRE1, hits give low values 0.987 | locus YDL101C, strain DUN1, hits give low values 0.991 | locus YDL185W, strain tfp1, hits give low values 0.947 | locus YDL192W, strain arf1, hits give low values 0.988 | locus YDR001C, strain nth1, hits give low values 0.993 | locus YDR069C, strain doa4, hits give low values 0.975 | locus YDR101C, strain arx1, hits give low values 0.992 | locus YDR137W, strain rgp1, hits give low values 1.03 | locus YDR159W, strain sac3, hits give low values 0.943 | locus YDR162C, strain NBP2, hits give low values 0.998 | locus YDR195W, strain ref2 0.927 | locus YDR297W, strain sur2, hits give low values 0.984 | locus YDR318W, strain mcm21, hits give low values 0.993 | locus YDR334W, strain swr1, hits give low values 0.998 | locus YDR335W, strain msn5, hits give low values 0.987 | locus YDR388W, hits give low values 0.998 | locus YDR392W, strain spt3, hits give low values 1 | locus YDR502C, strain sam2, hits give low values 0.987 | locus YEL003W, strain gim4, hits give low values 0.992 | locus YEL037C, strain rad23, hits give low values 0.995 | locus YEL061C, strain CIN8 (second series), hits give low values 0.996 | locus YEL061C, strain CIN8, hits give low values 0.991 | locus YER015W, strain faa2, hits give low values 1 | locus YER016W, strain bim1, hits give low values 1.02 | locus YER110C, hits give low values 0.971 | locus YER111C, strain swi4, hits give low values 1.01 | locus YER155C, strain BEM2 (second series), hits give low values 0.963 | locus YER155C, strain BEM2, hits give low values 0.998 | locus YER167W, strain BCK2, hits give low values 1 | locus YFR010W, strain ubp6, hits give low values 1 | locus YGL078C, strain dbp3, hits give low values 0.99 | locus YGL086W, strain mad1, hits give low values 0.987 | locus YGL167C, strain pmr1, hits give low values 0.988 | locus YGL173C, strain kem1, hits give low values 0.977 | locus YGL227W, strain vid30, hits give low values 0.992 | locus YGL240W, strain doc1, hits give low values 0.973 | locus YGL248W, strain PDE1, hits give low values 0.999 | locus YGL253W, strain hxk2, hits give low values 1.02 | locus YGR135W, strain pre9, hits give low values 0.978 | locus YGR252W, strain gcn5, hits give low values 0.995 | locus YHR013C, strain ard1, hits give low values 0.996 | locus YHR027C, strain rpn1, hits give low values 1.01 | locus YHR030C, strain SLT2, hits give low values 0.992 and 0.922 | locus YHR079C, strain IRE1 (second series), hits give low values 0.985 | locus YHR079C, strain IRE1, hits give low values 0.928 | locus YHR094C, strain hxt1, hits give low values 0.996 | locus YHR129C, strain ARP1, hits give low values 1 | locus YHR142W, strain chs7, hits give low values 1.03 | locus YHR200W, strain rpn10, hits give low values 0.981 | locus YIL066C, strain RNR3, hits give low values 1.01 | locus YIL073C, strain SPO22, hits give low values 0.952 | locus YIL125W, strain kgd1, hits give low values 0.996 | locus YIR030C, strain dcg1, hits give low values 0.991 | locus YJL092W, strain hpr5, hits give low values 0.998 | locus YJL095W, strain BCK1 (second series), hits give low values 1.01 | locus YJL095W, strain BCK1, hits give low values 0.97 and 1.03 | locus YJL115W, strain asf1, hits give low values 0.972 | locus YJL129C, strain trk1, hits give low values 0.975 | locus YJL134W, strain LCB3, hits give low values 0.995 | locus YJL154C, strain vps35, hits give low values 0.998 | locus YJL164C, strain tpk1, hits give low values 1.01 | locus YJL166W, strain qcr8, hits give low values 0.973 | locus YJL168C, strain set2, hits give low values 0.994 | locus YJL187C, strain SWE1 (second series), hits give low values 0.987 | locus YJR043C, strain POL32, hits give low values 0.992 | locus YJR066W, strain TOR1, hits give low values 0.923
